Test [1] is described as follows: compounds binding Alexa647 anti-His antibody – biochemical, small-molecule microarray, 635 nm fluorescence, artefact control for SMM control protein annotation, primary screen (AID 1128).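 Also: score merges feature fluorescence with signal-to-noise for each printed compound spot.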 The settings on record: higher = more signal.
The test system of test [2] is Human papillomavirus type 1a E7 protein (residues 1-88). Kind of test: HPV1a E7 small-molecule binders, primary screen, biochemical, small-molecule microarray, residues 1-88, 635 nm (AID 1129). The note with it: small-molecule microarray binding, fluorescence 635 nm; higher = more signal.
Test [3] deals with Focal adhesion kinase 1 (Homo sapiens) (UniProt Q05397). Kind of test: PTK2 protein binding on printed compound slides – biochemical, small-molecule microarray, 635/667 nm fluorescence, BSA, DTT, primary screen (AID 1130).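 Also: composite of spot emission at 667 nm and signal to noise over triplicate slides.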 The settings on record: 635 nm fluorescence, higher = more signal.
Focal adhesion kinase 1 (Homo sapiens), sequence (Q05397 whole entry, looked up): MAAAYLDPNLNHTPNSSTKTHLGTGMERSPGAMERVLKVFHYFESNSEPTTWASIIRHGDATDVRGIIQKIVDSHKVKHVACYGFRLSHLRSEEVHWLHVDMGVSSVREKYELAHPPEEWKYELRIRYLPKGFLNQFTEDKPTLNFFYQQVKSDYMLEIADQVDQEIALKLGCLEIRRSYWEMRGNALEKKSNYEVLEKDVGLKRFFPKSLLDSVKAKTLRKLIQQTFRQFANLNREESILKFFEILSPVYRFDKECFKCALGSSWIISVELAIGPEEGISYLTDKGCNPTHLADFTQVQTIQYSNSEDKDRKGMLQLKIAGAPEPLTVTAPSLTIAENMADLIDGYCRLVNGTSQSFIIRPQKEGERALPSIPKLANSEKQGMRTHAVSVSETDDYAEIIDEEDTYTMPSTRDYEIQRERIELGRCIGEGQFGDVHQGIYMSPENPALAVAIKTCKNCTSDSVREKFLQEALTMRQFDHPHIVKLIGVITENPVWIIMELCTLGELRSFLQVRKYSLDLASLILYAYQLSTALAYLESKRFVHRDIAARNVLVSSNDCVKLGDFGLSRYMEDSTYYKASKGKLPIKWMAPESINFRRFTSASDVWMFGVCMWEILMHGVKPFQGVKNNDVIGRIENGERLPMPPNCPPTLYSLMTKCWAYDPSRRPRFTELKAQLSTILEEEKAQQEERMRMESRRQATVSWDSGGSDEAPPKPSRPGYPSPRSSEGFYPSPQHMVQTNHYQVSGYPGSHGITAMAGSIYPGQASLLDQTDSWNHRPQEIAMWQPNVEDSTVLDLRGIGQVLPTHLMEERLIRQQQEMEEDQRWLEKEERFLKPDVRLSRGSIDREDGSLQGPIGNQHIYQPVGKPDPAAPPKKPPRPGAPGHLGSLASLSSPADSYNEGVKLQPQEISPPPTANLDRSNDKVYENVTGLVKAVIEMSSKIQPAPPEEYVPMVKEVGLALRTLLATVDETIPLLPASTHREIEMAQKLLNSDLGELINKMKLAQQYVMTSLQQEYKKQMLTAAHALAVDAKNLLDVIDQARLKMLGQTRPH
Test [4] deals with Fibrinogen (Alexa647-labelled). In words: Alexa647-fibrinogen binding to printed small molecules – biochemical, small-molecule microarray, 635/667 nm fluorescence, artefact control for SMM control-protein annotation, profiling panel (AID 1131).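 Also: z-score merges 667 nm fluorescence with per-spot signal-to-noise over triplicate slides.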 The note with it: fibrinogen-A647 binding fluorescence, higher = more signal.
For test [5], the target named is Follistatin (Homo sapiens) (UniProt P19883). Kind of test: FST protein binding to printed compounds – biochemical, small-molecule microarray, 635/667 nm fluorescence, primary screen (AID 1132). The note with it: 635 nm fluorescence, higher = more signal.
Follistatin (Homo sapiens), sequence (P19883 whole entry, looked up): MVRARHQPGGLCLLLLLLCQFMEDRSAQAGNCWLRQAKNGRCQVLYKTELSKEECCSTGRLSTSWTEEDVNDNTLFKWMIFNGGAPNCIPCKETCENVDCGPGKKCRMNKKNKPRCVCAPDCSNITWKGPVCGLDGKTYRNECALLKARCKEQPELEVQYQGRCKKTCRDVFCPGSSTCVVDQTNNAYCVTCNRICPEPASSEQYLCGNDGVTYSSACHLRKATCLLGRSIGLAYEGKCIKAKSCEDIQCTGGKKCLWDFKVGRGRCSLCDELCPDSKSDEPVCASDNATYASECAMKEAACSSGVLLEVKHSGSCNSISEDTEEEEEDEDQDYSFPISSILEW
Test [6] concerns the target Fibroblast growth factor 2 (Homo sapiens) (UniProt P09038). Kind of test: basic fibroblast growth factor binding to printed compounds – biochemical, small-molecule microarray, 635/667 nm fluorescence, primary screen (AID 1133). The note with it: FGF2, fluorescence 635/667, higher = more signal.
The nature of test [7]: JC-1 mitochondrial potential readout, lung cancer cells – cell-based, A549, JC-1 fluorescence, basal, 24 h, 100 nL, profiling panel (AID 1138).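 Also: A549 lung adenocarcinoma cells under basal conditions with no added stimulus; test concentration not given here.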 The note with it: higher = more signal.
Test [8] relates to Lefty1. In words: Lefty1 protein binding to printed compounds – biochemical, small-molecule microarray, 635/667 nm fluorescence, primary screen (AID 1139). The note with it: fluorescence 635/667, higher = more signal.
Test [9] concerns wheat germ agglutinin (Triticum aestivum), Alexa647-labelled. Kind of test: Alexa647-WGA lectin binding to printed small molecules – biochemical, small-molecule microarray, 635/667 nm fluorescence, artefact control for SMM control-protein annotation, profiling panel (AID 1140).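 Also: score merges 667 nm feature emission with signal to noise over triplicate slides.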 The note with it: WGA-A647 binding, 635 nm fluorescence, higher = more signal.
Test [10] deals with Luciferin 4-monooxygenase (Photinus pyralis) (UniProt P08659). In words: inhibition of purified Photinus pyralis luciferase – biochemical, luminescence, purified enzyme, 2006 set, primary screen (AID 1141).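 Also: cell-free assay with purified firefly luciferase at 100 ng per well in PBS; test concentration not given here.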 The settings on record: purified firefly luciferase, SteadyGlo luminescence, 30 min; higher = more signal, called active from +8 up or from −8 down.
Luciferin 4-monooxygenase (Photinus pyralis), sequence (P08659 whole entry, looked up): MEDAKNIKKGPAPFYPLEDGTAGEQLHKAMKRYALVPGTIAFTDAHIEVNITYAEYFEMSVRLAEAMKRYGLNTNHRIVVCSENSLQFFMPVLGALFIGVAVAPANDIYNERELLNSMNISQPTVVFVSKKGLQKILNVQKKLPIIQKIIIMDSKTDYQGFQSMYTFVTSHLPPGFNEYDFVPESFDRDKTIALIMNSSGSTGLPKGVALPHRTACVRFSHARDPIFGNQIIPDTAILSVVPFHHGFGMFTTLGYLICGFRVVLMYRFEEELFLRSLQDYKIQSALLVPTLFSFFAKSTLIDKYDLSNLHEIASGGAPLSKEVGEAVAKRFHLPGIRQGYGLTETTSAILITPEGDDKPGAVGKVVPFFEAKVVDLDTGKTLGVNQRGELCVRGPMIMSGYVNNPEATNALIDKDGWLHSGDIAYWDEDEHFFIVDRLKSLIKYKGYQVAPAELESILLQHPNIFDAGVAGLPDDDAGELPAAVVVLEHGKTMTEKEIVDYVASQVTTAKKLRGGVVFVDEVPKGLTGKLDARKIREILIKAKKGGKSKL
In test [11] the test system is Wnt5a (protein binding on small-molecule microarray). In words: small molecules binding Wnt5a protein – biophysical, small-molecule microarray, 635/667 nm fluorescence, primary screen (AID 1142).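 Also: fluorescence read at 667 nm with signal to noise per printed feature.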 The note with it: 635 nm fluorescence, higher = more signal.
The nature of test [12]: ATP-based viability of Huh7 replicon cells – cell-based, CellTiter-Glo luminescence, basal, 48 h, cytotoxicity control for HCV replication inhibitor project, primary screen (AID 1143).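 Also: Huh7 hepatoma cells carrying a hepatitis C replication reporter with no stimulus; test concentration not given here.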 The settings on record: higher = more signal, called active from +8 up or from −8 down. A general note: A replicon is a self-replicating genome or part of one, used to study replication in cells.

Test [13] can be described thus: Pseudomonas biofilm growth suppression – PAO1 strain, BacTiter-Glo luminescence, LB-PBS, primary screen (AID 1144). The settings on record: P. aeruginosa PAO1 biofilm, 12 h, higher = more signal.
Test [14] is described as follows: basal CRE-LacZ reporter activity in PC12 – cell-based, unstimulated, primary screen (AID 1145). The note with it: no forskolin, luminescence, 4.5 h, higher = more signal, called active from +8 up or from −8 down.
The nature of test [15]: forskolin-driven CRE-LacZ activity in PC12 – cell-based, CRE-LacZ reporter, forskolin-stimulated, primary screen (AID 1146).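 Also: PC12 cells with 6xCRE LacZ reporter stimulated by forskolin 10 µM; beta-galactosidase reporter signal reflecting CREB driven transcription.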 The settings on record: luminescence, 4.5 h, higher = more signal, called active from +8 up or from −8 down.
In test [16] the target is Streptavidin (Streptomyces avidinii) (UniProt P22629). Kind of test: compounds binding control protein streptavidin – biophysical, small-molecule microarray, 635/667 nm fluorescence, artefact control for SMM compound annotation, primary screen (AID 1147).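 Also: signal reflects streptavidin binding to arrayed compounds as a control protein.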 The settings on record: higher = more signal.
Streptavidin (Streptomyces avidinii), sequence (P22629 whole entry, looked up): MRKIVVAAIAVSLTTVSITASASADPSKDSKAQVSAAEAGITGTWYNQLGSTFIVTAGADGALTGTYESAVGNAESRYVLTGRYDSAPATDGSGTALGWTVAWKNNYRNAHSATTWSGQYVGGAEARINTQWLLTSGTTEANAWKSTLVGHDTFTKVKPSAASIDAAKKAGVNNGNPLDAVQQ
Test [17] can be described thus: probe aInhba binding on compound microarray – biochemical, small-molecule microarray, 635/667 nm fluorescence, primary screen (AID 1148).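 Also: score merges 667nm spot fluorescence with signal-to-noise for antibody binding to printed compounds.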 The note with it: higher = more signal.
Test [18] concerns the target Torsin-1A (Homo sapiens) (UniProt O14656). Kind of test: TOR1A wild-type binding on microarray – cell lysate, small-molecule microarray, lysate, 635/667 nm, primary screen (AID 1149). The settings on record: COS7 hTOR1A-WT lysate, 635 nm fluorescence, higher = more signal.
The target is the same in test [19]. In words: torsin A mutant lysate binding on microarrays – cell lysate, small-molecule microarray, COS7 lysate, 635/667 nm fluorescence, primary screen (AID 1150).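 Also: score pools 667 nm emission and signal to noise measuring lysate protein binding.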 The settings on record: COS7 hTOR1A mutant lysate, 635 nm fluorescence, higher = more signal.
The subject of test [20] is Sonic hedgehog protein (Shh). In words: Sonic hedgehog microarray binding compounds – biochemical, small-molecule microarray, 635/667 nm fluorescence, primary screen (AID 1151).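 Also: Shh protein binding to compounds spotted on small-molecule microarray slides; score combines spot fluorescence intensity with signal-to-noise across triplicate slides.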 The settings on record: 635 nm fluorescence, higher = more signal.

SMILES strings stand for the structures. Active and inactive are the calls of the source. Unless noted, no rule for the calls is given here.

Torsin-1A (Homo sapiens), sequence (O14656 whole entry, looked up): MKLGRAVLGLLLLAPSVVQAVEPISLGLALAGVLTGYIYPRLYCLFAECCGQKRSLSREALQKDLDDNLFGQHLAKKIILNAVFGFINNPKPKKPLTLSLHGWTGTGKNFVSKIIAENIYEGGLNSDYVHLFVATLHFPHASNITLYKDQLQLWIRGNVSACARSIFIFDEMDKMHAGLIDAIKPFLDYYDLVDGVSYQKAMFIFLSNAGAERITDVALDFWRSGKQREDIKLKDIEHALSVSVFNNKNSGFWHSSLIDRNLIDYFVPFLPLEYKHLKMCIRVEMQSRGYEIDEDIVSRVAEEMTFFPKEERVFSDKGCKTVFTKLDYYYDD
Fibroblast growth factor 2 (Homo sapiens), sequence (P09038 whole entry, looked up): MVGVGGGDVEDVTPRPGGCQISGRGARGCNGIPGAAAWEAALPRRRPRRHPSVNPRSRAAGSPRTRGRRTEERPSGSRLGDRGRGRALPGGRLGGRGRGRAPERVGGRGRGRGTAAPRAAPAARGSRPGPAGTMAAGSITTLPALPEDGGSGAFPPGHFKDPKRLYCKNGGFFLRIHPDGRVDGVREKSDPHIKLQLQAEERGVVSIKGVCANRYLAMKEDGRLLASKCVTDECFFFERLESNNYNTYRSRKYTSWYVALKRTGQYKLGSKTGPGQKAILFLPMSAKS

For the compound `O=C1O[C@H](c2ccccc2)[C@H](c2ccccc2)N2[C@H]1[C@@H](C(=O)N1CCN(c3ncccn3)CC1)[C@]1(C(=O)Nc3ccc(C#CC4(O)CCCCCC4)cc31)[C@H]2c1ccc(OCCO)cc1`, the composite z-score in [1] came out at 1.14; in test [2], 1.23; in test [3], 1.03; in test [4], 0.966; in test [5], 1.27; in test [6], 1.48. The composite z-score amounted to 1.38 in test [8]; 1.03 in test [9]; 1.4 in test [11]; 2.76 in test [16]; 1.05 in test [17]; 0.801 in [18]. Moreover, the composite z-score in [19] stood at 1.74; in [20], 2.02. The z-score in test [7] is -1.46; in [10] it was -1.2 (inactive); in [12], -0.69 (inactive); in test [13], -1.09 (inactive); in test [14], -0.698 (inactive); in [15], -0.509 (inactive).

As to `CCCCC=C[C@@H](NC(=O)c1ccc(-c2ccccc2)cc1)c1ccccc1`, the composite z-score in [1] is 0.512; in [2], 1.19; in test [3] it was 0.416; in test [4], 0.413; in test [5] it was -0.107; in test [6] it was -0.0601. Also, the composite z-score in test [8] is -0.217; in [9] it was 0.535; in [11], -0.0312; in [16], 1.18; in [17], 0.319; in [18], 0.58. Also, the composite z-score in [19] was 0.871; in test [20], -0.181. Besides, the z-score in [7] is -0.428; in test [10], 2.01 (inactive); in test [12], -1.76 (inactive); in test [13], -0.00961 (inactive); in [14], 0.197 (inactive); in test [15], -0.013 (inactive).

For the compound `Cc1ccc(S[C@]2(C(=O)NCC(F)(F)F)CC(=O)N(C3CCCCC3)[C@@H]2c2ccc(CO)cc2I)cc1`, the composite z-score in test [1] was determined as 0.21; in test [2] it was 1.21; in [3] it was 0.543; in [4], 0.774; in [5], 0.969; in test [6], 0.621. The composite z-score in test [8] was 0.465; in test [9] it was 0.395; in test [11] it was -0.0208; in test [16] it was 0.864; in test [17] it was 0.0074; in [18], -0.357. For the same compound, the composite z-score came out at 1.19 in test [19] and 0.834 in test [20]. The z-score in test [7] is 2.17; in test [10] it was -0.691 (inactive); in test [12], -1.76 (inactive); in test [13], 1.13 (inactive); in test [14], 0.622 (inactive); in test [15] it was 0.343 (inactive).

With `C=C(/C(=C/C[C@H](OC(=O)c1ccncc1)c1ccc(CO)o1)c1cc(C(=O)OC)ccc1OC)C(C)C`, the composite z-score is 2 in test [1]; 1.02 in test [2]; -0.0585 in test [3]; 0.448 in test [4]; 1.07 in test [5]; 1.21 in [6]. The composite z-score was 1.14 in [8]; 0.433 in test [9]; -0.0222 in test [11]; -0.328 in test [16]; 0.16 in [17]; 1.3 in [18]. Further, the composite z-score in test [19] came out at 1.81; in [20], 1.36. Also, the z-score in [7] was -0.432; in test [10], -1.32 (inactive); in [12], -0.398 (inactive); in test [13] it was -0.742 (inactive); in test [14], 0.621 (inactive); in test [15], 0.953 (inactive).

For `Cc1cc(C)c(C(O)C2C=CC3C(=O)NC(=O)C3N2Nc2ccc(Cl)cc2Cl)c(C)c1` (stereo not given), the composite z-score worked out at 1.37 in [1]; 1.22 in test [2]; 0.941 in [3]; 0.966 in test [4]; 1.08 in [5]; 0.752 in [6]. The composite z-score in test [8] was -0.0986; in [9], 1.19; in test [11], 0.0976; in test [16], 1.64; in [17], 0.249; in [18] it was 0.148. Further, the composite z-score is 0.697 in [19] and -0.684 in test [20]. For the same compound, the z-score in test [7] is -0.318; in test [10] it was -1.43 (inactive); in [12] it was -0.943 (inactive); in test [13], -0.882 (inactive); in [14], -0.329 (inactive); in test [15], -0.496 (inactive).

In the case of `C=C[C@@H](OC)[C@H](OC(=O)Nc1ccc(SC)cc1)c1ccc(O)c(F)c1`, the composite z-score was found to be 3.07 in test [1]; 1.23 in [2]; 0.566 in [3]; 0.763 in test [4]; 1.11 in [5]; 0.207 in test [6]. The composite z-score was 0.885 in [8]; 0.679 in test [9]; 0.183 in test [11]; -0.376 in test [16]; 0.0679 in [17]; 0.242 in test [18]. The composite z-score in test [19] was found to be 0.679; in test [20] it was 1.14. The z-score in test [7] was -1.47; in [10], -1.59 (inactive); in test [12], -1.57 (inactive); in test [13] it was -1.04 (inactive); in test [14], 0.847 (inactive); in test [15] it was 0.425 (inactive).

For the compound `COc1cc2c(cc1OC)CN(C(=O)[C@@H]1[C@H]3C(=O)O[C@H](c4ccccc4)[C@H](c4ccccc4)N3[C@H](c3ccc(OCCO)cc3)[C@@]13C(=O)Nc1ccccc13)CC2`, the composite z-score in test [1] came to 1.04; in test [2], 1.25; in test [3], 0.164; in test [4], 0.971; in test [5] it was 1.31; in test [6] it was 1.26. The composite z-score is 1.19 in test [8]; 1.3 in test [9]; 0.758 in test [11]; 0.607 in test [16]; 0.188 in test [17]; 1.06 in test [18]. Moreover, the composite z-score in test [19] is 0.858; in [20], 1.93. For the same compound, the z-score in test [7] is -0.957; in [10] it was -1.65 (inactive); in [12], -1.06 (inactive); in test [13], -1.46 (inactive); in [14], 0.829 (inactive); in [15] it was -0.437 (inactive).

In the case of `Cc1ccc(S[C@]2(C(=O)NCC(F)(F)F)CC(=O)N(Cc3ccccc3)[C@@H]2c2ccc(CO)cc2I)cc1`, the composite z-score in test [1] is 0.905; in test [2], 0.676; in test [3] it was -0.315; in test [4], 0.0957; in [5] it was -0.0488; in test [6], -0.177. In addition, the composite z-score is -0.779 in test [8]; 0.626 in [9]; 0.0543 in [11]; -0.119 in test [16]; 0.0228 in test [17]; -0.565 in test [18]. Further, the values for the composite z-score in [19] and in [20] were -0.49 and 0.237, respectively. Further, the z-score in [7] was 0.16; in test [10], 0.424 (inactive); in test [12] it was -1.22 (inactive); in test [13] it was 0.479 (inactive); in test [14], -0.581 (inactive); in [15], 1.83 (inactive).

`Cc1ccccc1C(O)C1C=CC2C(=O)N(C)C(=O)C2N1N(c1ccccc1)c1ccccc1` (stereo not given): the composite z-score in test [1] was 1.13; in test [2], -0.298; in test [3], -0.128; in [4], 0.354; in [5], 0.799; in [6], -0.0234. Further, the composite z-score in test [8] is -0.543; in test [9] it was 0.641; in [11], 0.613; in test [16], 0.115; in test [17], 1.15; in test [18] it was -0.0241. Also, the composite z-score in [19] was 0.0289; in test [20], 0.188. In addition, the z-score in test [7] is 0.429; in [10] it was -0.609 (inactive); in [12], -0.0897 (inactive); in [13], -0.588 (inactive); in [14] it was -0.136 (inactive); in [15] it was -0.0376 (inactive).

For the origin of these results see PubChem BioAssay.
